# What was measured:
# Settings in all cases: concentration: 1 μM, replicates: in singlicate; n = 1
# [1] = tested on: WNK1
# [2] = tested on: WNK2
# [3] = tested on: WNK3
# [4] = tested on: WNK4
# [5] = tested on: T1, YANK1
# T1 construct: gene STK32A
# [6] = tested on: T2, YANK2
# T2 construct: gene STK32B
# [7] = tested on: T3, YANK3
# T3 construct: gene STK32C
# [8] = tested on: T4, YES
# T4 construct: gene YES1
# [9] = tested on: T5, YSK1
# T5 construct: gene STK25
# [10] = tested on: T6, YSK4
# T6 construct: gene MAP3K19
# [11] = tested on: ZAK
# [12] = tested on: ZAP70
# [13] = tested on: T7, p38-alpha
# T7 construct: gene MAPK14
# [14] = tested on: T8, p38-beta
# T8 construct: gene MAPK11
# [15] = tested on: p38-delta
# [16] = tested on: T9, p38-gamma
# T9 construct: gene MAPK12
# 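Further: KINOMEscan kinase panel screen.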
SMILES,%Inh [1] [%],%Inh [2] [%],%Inh [3] [%],%Inh [4] [%],%Inh [5] [%],%Inh [6] [%],%Inh [7] [%],%Inh [8] [%],%Inh [9] [%],%Inh [10] [%],%Inh [11] [%],%Inh [12] [%],%Inh [13] [%],%Inh [14] [%],%Inh [15] [%],%Inh [16] [%]
CC(C)c1nc(-c2ccc(F)c(NS(=O)(=O)c3c(F)cccc3F)c2)c(-c2ccnc(Nc3ccc(N4CCOCC4)nc3)n2)s1 [GSK1804250],7,0,0,31,42,71,15,99.2,32,40,98.3,0,96,38,57,1
COc1cccc(-c2nc(-c3ccccc3)[nH]c2-c2ccncc2)c1 [SB-610250],9,0,33,29,10,4,0,8,100,100,5,0,98.2,32,44,0
Cc1ccc(C)c(NC(=O)Nc2ccc(C)c(-c3ccc(C(=O)Nc4ccncc4)cc3)c2)c1 [GSK1398473],17,97.6,11,17,7,0,15,29,0,87,70,0,0,0,38,0
CN(c1ccc2c(c1)nc(NCc1ccccc1)n2C)c1ccnc(Nc2ccc(CS(C)(=O)=O)cc2)n1.Cl [GW811603],0,2,11,0,0,0,0,0,0,97.3,4,27,2,0,27,0
Nc1ncc(-c2ccc3nccc(-c4ccncc4)c3c2)cc1S(=O)(=O)N1CCCCC1 [GSK1693850],1,4,13,64,5,0,0,10,13,69,22,0,0,0,36,22
COc1cc(Nc2ccnc3cc(-c4ccncc4)ccc23)cc(OC)c1OC.Cl [GW494610],22,4,16,19,2,32,9,76,0,98.5,49,8,52,66,2,0
Cc1cc(-c2c(-c3ccc(F)cc3)ncn2CCCN2CCOCC2)nc(N)n1 [SB-222517],0,0,0,0,0,13,16,0,20,11,13,15,22,17,0,27
CN(c1ccc(F)c(NC(=O)c2cccc(OC(C)(C)C#N)c2Cl)c1)c1ccc2nc(NC(=O)C3CC3)sc2n1,0,19,0,0,0,0,0,91.4,0,20,64,0,70,6,0,37
Cn1cc(-c2ccc3c(c2)CCN3C(=O)Cc2cc(F)cc(C(F)(F)F)c2)c2c(N)ncnc21 [GSK2635225],8,10,30,13,19,0,0,13,22,88,11,0,0,0,46,0
Cc1ccc(O)cc1Nc1ccnc2cc(-c3ccc(CN4CCCCC4)o3)ccc12 [GW557777],0,0,0,0,10,0,0,99.8,0,13,75,0,15,6,0,18
Cl.Cl.NC(CNC(=O)c1cc(Br)c(-c2ccnc3[nH]ccc23)s1)c1ccccc1 (stereo not drawn) [GSK1322949],1,0,24,20,22,0,0,2,28,94.8,11,0,23,0,14,50
Cc1ccc(-c2ccc3occ(-c4ccc(S(C)=O)cc4)c3c2)nn1 (stereo not drawn),0,18,0,0,0,1,24,0,1,4,0,13,0,10,0,0
Cc1cccc(Nc2nc(NCCN)ncc2C(N)=O)c1 [GSK1292139],7,0,31,15,9,0,0,6,31,88,0,74,45,0,24,0
N#Cc1cnc2cc(-c3cnc(CNCCN4CCOCC4)s3)ccc2c1Nc1ccc(Oc2ccccc2)cc1 [GW664114],74,95.9,94.2,89,0,0,0,97.1,19,97,95.6,59,0,0,37,0
O=C(O)C(F)(F)F.O=c1[nH]ccc2nc(N[C@@H]3CCNC3)nc(Nc3ccc4c(c3)S(=O)(=O)CC4)c12 [GSK2181306],0,29,0,0,70,0,8,20,97.4,99.7,0,1,0,0,44,23
O=C(Nc1n[nH]c2cc(-c3cccs3)ccc12)C1CC1 [SB-731284],40,0,0,0,19,0,0,0,0,94,22,12,0,0,0,22
CN1CCN(Cc2ccc(NC(=O)Nc3ccc(N(C)c4ccnc(Nc5ccc(CS(C)(=O)=O)cc5)n4)cc3)cc2)CC1.Cl [GW827654],36,45,42,0,19,0,6,0,7,100,21,52,0,0,0,48
CCn1c(-c2nonc2N)nc2c(-c3ccccc3)ncc(OCCCN)c21.O=C(O)C(F)(F)F.O=C(O)C(F)(F)F [GSK260205],22,14,32,15,99.4,87,50,28,23,99.6,0,0,99.5,65,26,2
COc1cc(Nc2nccc(N3CCC(NC(=O)Nc4ccc5c(c4)OCO5)C3)n2)cc(OC)c1OC (stereo not drawn) [GSK1379766],11,11,46,5,0,0,6,7,0,45,34,0,0,0,24,0
COc1ccc(NC(=O)c2ccoc2)cc1-c1ccc(C(=O)NCC2CC2)cc1 [GW810437],9,0,12,0,0,13,12,0,0,34,2,36,10,1,0,0
Cc1ccc(Nc2ccnc(Nc3ccc(C)c(F)c3)n2)cc1O.Cl [GW582868],41,12,31,49,1,0,1,53,0,25,2,0,0,0,30,0
COC(=O)Nc1nc2ccc(Oc3ccc(NC(=O)Nc4cc(C(F)(F)F)ccc4F)cc3)cc2[nH]1.Cl [GW654607],25,27,26,15,21,0,100,48,25,97.2,98,0,88,70,65,9
Cc1ccccc1CC(=O)N1CCc2cc(-c3cn(C)c4ncnc(N)c34)ccc21 [GSK2603346],18,25,50,8,7,0,22,18,54,84,0,0,0,0,27,0
Cl.N#CCc1ccc(Nc2nccc(Nc3ccc(Oc4ccccc4)cc3)n2)cc1 [GW639905],15,0,28,6,3,0,10,74,0,41,45,0,0,0,5,0
